Measurements as given in the supplement of paper PMC11732987, “Enantioselective OTUD7B fragment discovery through chemoproteomics screening and high-throughput optimisation” (Communications Chemistry, 2025).

Columns and labels:
Experiment in all cases: log2 ratio of Biotin-Ahx-Ub-VS probe labelling (fragment/DMSO); higher = less target engagement (more negative = stronger competition), active = hit call of the paper (q ≤ 0.05, log2 ratio ≤ -1)
Conditions in all cases: compound concentration: 200 uM; treatment time: 3 h
USP34 = USP34 (UniProt Q70CQ2)
Outline: (§1)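 Labelled DUBs were enriched with NeutrAvidin, digested with LysC and trypsin, and run by diaPASEF LC-MS/MS. The labelling used Biotin-Ahx-Ub-VS at 0.5 µM final for 1 h on HEK293T lysate (495 µg per sample) previously treated in triplicate with fragment at 200 µM or vehicle for 3 h. Values are average log2 fragment/vehicle ratios by unpaired t-test on global-median-normalised Spectronaut quantities of proteins with ≥2 unique peptides.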

USP36 = biological target: T1, USP36 (UniProt Q9P275)
T1 sequence (whole entry): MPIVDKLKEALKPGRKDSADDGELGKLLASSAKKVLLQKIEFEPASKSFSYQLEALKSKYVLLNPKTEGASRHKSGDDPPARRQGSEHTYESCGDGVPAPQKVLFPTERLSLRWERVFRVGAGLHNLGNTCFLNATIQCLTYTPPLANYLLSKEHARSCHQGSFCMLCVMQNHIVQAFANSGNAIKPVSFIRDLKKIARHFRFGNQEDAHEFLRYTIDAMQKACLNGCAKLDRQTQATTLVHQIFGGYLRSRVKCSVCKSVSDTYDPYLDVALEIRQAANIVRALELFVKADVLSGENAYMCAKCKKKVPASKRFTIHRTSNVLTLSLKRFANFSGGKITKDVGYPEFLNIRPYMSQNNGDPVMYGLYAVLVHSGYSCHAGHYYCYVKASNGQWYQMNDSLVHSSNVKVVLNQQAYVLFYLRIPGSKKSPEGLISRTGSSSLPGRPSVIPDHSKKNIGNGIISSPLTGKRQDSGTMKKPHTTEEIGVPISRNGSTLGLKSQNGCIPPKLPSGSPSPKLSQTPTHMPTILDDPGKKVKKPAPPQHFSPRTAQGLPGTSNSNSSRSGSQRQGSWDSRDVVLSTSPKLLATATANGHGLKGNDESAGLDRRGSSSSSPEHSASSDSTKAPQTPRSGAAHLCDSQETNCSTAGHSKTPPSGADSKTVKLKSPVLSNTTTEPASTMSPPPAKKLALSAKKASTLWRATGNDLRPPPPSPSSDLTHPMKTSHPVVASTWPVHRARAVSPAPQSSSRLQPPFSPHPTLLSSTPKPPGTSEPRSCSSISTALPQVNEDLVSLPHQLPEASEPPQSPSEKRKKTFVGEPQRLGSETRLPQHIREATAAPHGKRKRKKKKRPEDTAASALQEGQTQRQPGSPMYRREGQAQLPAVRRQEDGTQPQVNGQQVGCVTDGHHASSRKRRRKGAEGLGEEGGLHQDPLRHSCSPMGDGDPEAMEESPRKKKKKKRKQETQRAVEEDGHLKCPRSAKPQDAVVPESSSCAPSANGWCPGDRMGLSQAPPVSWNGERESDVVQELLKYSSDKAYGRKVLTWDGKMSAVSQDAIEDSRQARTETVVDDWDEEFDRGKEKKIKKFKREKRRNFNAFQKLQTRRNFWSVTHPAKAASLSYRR
Outline: as §1

USP38 = biological target: T2, USP38 (UniProt Q8NB14)
T2 sequence (whole entry): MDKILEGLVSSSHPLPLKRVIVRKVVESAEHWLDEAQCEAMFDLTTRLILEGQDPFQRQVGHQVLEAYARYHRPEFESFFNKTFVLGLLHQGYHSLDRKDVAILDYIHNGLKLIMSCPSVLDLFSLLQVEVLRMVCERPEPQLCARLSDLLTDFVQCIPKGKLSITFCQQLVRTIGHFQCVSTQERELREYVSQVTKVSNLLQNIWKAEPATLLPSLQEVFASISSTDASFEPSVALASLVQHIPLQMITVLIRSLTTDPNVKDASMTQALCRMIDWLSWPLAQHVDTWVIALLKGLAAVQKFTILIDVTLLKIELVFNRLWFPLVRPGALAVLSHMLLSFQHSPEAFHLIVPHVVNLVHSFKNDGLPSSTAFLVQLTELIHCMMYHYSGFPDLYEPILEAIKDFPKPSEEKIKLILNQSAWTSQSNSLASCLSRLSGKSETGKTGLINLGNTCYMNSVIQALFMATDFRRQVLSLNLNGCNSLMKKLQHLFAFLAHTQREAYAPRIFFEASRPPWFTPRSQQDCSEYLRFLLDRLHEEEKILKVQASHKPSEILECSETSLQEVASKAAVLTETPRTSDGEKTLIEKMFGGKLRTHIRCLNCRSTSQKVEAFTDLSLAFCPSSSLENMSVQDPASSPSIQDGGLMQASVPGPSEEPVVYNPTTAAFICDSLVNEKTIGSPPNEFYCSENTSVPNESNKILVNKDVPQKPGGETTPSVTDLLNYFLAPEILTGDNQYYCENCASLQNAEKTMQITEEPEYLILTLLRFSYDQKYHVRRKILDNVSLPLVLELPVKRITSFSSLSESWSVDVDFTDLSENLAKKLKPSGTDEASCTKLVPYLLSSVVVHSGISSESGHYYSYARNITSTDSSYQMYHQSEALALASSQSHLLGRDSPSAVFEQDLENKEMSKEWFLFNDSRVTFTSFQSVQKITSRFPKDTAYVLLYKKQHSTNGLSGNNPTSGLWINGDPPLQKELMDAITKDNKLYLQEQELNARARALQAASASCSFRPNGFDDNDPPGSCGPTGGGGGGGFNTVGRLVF
Outline: as §1

USP39 = biological target: T3, USP39 (UniProt Q53GS9)
T3 sequence (whole entry): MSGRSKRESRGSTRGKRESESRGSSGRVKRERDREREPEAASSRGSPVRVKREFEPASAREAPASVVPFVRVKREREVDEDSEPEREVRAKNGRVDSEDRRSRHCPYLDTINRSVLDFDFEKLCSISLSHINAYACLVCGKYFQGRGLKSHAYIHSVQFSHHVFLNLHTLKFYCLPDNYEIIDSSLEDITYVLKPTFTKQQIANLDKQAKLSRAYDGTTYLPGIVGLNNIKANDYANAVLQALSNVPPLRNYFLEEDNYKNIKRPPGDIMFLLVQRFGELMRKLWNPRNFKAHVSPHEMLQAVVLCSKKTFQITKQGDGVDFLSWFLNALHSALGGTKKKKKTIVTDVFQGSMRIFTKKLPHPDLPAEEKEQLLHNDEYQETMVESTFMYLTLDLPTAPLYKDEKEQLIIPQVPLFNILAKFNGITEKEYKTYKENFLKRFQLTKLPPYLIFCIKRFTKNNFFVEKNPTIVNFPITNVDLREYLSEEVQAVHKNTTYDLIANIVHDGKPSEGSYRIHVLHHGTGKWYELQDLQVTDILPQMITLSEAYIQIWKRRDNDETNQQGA
Outline: as §1

USP4 = biological target: T4, USP4 (UniProt Q13107)
T4 sequence (whole entry): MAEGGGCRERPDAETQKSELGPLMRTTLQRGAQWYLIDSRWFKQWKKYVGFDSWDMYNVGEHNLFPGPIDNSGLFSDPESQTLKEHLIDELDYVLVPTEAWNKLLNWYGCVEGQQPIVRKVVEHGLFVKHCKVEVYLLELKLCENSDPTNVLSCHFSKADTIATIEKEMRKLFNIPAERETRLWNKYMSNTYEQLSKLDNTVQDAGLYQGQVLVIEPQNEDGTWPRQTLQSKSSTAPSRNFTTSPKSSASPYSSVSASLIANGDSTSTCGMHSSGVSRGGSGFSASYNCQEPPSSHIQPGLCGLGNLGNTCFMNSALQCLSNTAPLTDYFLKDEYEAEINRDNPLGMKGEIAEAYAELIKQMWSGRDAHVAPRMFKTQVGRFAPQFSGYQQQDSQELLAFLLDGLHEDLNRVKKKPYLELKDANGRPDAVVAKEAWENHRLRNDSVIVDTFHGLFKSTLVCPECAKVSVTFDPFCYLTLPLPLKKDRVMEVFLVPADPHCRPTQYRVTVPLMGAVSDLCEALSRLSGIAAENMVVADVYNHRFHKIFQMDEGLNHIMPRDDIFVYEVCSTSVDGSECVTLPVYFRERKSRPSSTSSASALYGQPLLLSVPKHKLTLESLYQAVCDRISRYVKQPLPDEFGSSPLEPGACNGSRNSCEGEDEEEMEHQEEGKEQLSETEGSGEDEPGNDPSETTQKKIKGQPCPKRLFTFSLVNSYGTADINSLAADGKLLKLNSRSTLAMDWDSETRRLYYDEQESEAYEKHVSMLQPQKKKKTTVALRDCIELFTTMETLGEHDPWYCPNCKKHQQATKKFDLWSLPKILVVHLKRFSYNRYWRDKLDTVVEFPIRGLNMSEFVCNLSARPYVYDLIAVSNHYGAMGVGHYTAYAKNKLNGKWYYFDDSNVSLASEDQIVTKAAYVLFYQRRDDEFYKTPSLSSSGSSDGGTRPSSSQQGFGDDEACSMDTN
Outline: as §1

Measured: log2 ratio of Biotin-Ahx-Ub-VS probe labelling

Sequence of USP34 (Q70CQ2 whole entry, the tested form may be a part): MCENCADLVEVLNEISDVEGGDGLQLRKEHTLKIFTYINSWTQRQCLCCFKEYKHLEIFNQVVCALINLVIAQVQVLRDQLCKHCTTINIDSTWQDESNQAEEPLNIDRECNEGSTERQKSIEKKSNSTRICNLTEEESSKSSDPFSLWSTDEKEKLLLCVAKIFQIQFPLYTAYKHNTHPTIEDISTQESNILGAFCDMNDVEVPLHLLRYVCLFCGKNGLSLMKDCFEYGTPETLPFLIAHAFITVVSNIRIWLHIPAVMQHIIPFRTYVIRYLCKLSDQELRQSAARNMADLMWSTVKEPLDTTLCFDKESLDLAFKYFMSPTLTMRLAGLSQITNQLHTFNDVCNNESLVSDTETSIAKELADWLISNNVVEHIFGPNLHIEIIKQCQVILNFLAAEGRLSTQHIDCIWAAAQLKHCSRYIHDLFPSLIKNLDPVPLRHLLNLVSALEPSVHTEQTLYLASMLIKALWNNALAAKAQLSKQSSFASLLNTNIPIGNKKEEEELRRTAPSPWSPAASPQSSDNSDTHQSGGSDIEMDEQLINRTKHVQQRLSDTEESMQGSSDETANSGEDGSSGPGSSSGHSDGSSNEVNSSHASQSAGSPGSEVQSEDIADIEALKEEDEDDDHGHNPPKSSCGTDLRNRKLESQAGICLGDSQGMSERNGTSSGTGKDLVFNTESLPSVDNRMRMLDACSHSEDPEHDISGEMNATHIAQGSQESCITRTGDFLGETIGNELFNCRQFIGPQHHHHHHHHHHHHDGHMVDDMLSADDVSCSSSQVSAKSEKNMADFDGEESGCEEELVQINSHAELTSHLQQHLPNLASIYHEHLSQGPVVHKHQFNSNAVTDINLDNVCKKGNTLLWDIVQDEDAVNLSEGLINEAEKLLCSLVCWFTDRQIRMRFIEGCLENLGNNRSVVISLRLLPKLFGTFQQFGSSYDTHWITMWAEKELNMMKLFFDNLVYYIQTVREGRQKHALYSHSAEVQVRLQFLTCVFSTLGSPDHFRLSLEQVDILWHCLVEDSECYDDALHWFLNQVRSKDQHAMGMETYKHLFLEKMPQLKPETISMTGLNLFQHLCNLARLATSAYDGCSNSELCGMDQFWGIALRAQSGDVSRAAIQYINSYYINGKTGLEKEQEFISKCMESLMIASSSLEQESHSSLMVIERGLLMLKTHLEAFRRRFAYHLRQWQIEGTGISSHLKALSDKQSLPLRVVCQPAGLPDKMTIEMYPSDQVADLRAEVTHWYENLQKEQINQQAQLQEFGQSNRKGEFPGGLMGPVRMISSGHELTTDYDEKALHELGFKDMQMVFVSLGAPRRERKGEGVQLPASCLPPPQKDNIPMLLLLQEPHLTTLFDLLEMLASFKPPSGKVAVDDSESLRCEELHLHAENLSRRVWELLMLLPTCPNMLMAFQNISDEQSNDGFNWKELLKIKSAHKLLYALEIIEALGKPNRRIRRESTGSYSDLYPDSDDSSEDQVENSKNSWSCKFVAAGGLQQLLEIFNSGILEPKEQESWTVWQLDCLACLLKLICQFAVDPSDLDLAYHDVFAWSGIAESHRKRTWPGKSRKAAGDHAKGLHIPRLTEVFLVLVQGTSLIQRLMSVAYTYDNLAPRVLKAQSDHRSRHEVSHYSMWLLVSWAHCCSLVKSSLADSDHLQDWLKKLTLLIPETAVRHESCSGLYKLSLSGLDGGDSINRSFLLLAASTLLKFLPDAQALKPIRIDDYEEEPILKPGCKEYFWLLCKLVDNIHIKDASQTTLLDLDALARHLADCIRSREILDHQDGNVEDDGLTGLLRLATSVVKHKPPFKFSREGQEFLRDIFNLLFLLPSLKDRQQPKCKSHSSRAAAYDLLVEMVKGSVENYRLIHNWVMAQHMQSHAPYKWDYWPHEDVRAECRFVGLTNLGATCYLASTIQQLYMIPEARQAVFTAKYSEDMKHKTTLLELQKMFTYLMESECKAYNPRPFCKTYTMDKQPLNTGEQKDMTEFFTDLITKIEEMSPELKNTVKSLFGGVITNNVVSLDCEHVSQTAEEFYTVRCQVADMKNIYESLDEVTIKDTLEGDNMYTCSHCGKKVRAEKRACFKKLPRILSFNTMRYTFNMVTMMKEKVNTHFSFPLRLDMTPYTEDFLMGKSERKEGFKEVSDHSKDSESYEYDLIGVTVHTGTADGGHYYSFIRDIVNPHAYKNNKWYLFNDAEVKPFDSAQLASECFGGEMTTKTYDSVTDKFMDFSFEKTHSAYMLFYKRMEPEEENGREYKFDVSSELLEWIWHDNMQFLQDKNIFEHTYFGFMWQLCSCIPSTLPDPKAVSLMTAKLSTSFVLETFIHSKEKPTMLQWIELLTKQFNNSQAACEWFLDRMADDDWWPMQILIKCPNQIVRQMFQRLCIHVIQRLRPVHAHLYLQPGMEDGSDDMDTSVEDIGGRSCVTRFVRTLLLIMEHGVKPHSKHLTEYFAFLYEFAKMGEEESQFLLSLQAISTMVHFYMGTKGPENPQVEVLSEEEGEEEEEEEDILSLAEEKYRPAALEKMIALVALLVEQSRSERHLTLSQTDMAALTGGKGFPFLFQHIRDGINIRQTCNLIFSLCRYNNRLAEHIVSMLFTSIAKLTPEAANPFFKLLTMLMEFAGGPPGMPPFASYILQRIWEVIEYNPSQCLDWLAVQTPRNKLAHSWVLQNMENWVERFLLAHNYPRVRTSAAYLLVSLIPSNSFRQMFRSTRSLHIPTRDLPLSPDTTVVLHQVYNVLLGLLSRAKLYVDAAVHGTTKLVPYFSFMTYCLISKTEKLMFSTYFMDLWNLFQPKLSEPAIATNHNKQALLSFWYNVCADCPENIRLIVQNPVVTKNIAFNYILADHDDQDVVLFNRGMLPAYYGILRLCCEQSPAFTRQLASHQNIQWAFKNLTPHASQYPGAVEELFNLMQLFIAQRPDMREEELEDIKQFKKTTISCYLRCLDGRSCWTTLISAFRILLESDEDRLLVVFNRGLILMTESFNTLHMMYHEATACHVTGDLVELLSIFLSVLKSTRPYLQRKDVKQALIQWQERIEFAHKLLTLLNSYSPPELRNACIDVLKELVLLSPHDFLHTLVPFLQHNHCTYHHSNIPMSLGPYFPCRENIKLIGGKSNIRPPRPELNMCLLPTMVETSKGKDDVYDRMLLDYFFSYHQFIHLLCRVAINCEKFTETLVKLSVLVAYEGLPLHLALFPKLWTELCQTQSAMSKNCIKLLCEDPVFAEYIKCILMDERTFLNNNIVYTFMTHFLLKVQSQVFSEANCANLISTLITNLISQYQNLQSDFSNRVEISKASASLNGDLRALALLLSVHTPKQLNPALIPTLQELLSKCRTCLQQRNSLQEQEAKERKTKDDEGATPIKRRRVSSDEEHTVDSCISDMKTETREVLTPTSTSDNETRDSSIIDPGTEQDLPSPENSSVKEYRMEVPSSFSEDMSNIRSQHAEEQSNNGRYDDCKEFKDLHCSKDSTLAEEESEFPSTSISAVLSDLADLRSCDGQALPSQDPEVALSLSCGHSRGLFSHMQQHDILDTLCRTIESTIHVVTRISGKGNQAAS

O=C(CCl)NC1CCOc2ccccc21 (stereo not given)
inactive: USP34 -0.539 | USP36 -0.388 | USP38 -0.738 | USP39 -0.0973 | USP4 -0.674
